# Measurements taken from PubChem BioAssay (NCATS).
# Where “and” joins values, the source holds several entries; their conditions need not be identical. Equal values may be shown once. Results filed as inconclusive are left out. More than one record can exist for a structure, and the calls need not agree. Calls of active or inactive are those of the source. Calls follow the shape of the dose curve; as a rule, active = well fitted cell-killing curve with a large enough effect; inconclusive = small, poorly fitted or top-dose-only effect, or effect the other way; inactive = no such curve, though single readings can be large or run the other way.
# Assay: Viability qHTS for spleen associated tyrosine kinase inhibitor (SYKi) naive MV4-11 cells (AID 1963823); also: nearly all actives have a fitted effect of over 40% in size
# Settings: MV4-11 AML viability, CellTiter-Glo luminescence, 72 h; series mostly up to 45 µM; viability (% of control): at the top concentration
# Method in brief: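 Viability of MV4-11 AML cells lacking prior SYK inhibitor exposure is scored by CellTiter-Glo luminescence following 72 hr compound incubation at 37 C, 5% CO2, seeded at 500 cells per well.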
# Potency is read from the fitted curve at half-maximal effect.
Structure (SMILES),Potency,viability (% of control)
CC(C)(C(=O)O)c1ccc(C(O)CCCN2CCC(C(O)(c3ccccc3)c3ccccc3)CC2)cc1 (stereo not given),inactive,–
O=C(OCC1(COC(=O)c2cccnc2)CCCC(COC(=O)c2cccnc2)(COC(=O)c2cccnc2)C1O)c1cccnc1,–,87.4% (inactive)
O=c1oc2c(C3OCCCO3)c(O)ccc2c2c1CNCC2,13.2 µM (active),–
OC[C@H]1O[C@@H](S[C@@H]2O[C@H](CO)[C@H](O)[C@H](n3cc(-c4cccc(F)c4)nn3)[C@H]2O)[C@H](O)[C@@H](n2cc(-c3cccc(F)c3)nn2)[C@H]1O,–,68.3% (inactive)
NS(=O)(=O)c1cc2c(cc1Cl)NC(CC1CCCC1)NS2(=O)=O (stereo not given),–,93.9% (inactive)
COc1cc2c(cc1OC)CN(CCc1ccc(-n3nnc(-c4cc(OC)c(OC)cc4NC(=O)c4cc(=O)c5ccccc5o4)n3)cc1)CC2,–,79.1% [at 0.588 µM] (inactive)
CC1(C)OC2=C(C(=O)c3ccccc3C2=O)[C@H](NCc2ccccc2)[C@@H]1O,2.63 µM (active),–
Nc1ccc(C(=O)O)c(O)c1,–,86.9% (inactive)
C[C@@H]1N=C(N)NC(N(C)C)=N1,inactive,–
CN1CCC[C@@H]1c1cccnc1,–,64.5% (inactive)
CC(=O)OCC(=O)[C@@]12OC(C)(C)O[C@@H]1C[C@H]1[C@@H]3C[C@H](F)C4=CC(=O)C=C[C@]4(C)[C@@]3(F)[C@@H](O)C[C@@]12C,inactive and 93.4 nM (active),–
O=C(Nc1ccnc(NC(=O)C2CC2)c1)c1c(Cl)cccc1Cl,5.17 µM (active),–
Cc1cc(OCc2nnc(SC3CCCC3)n2-c2cccnc2)ccc1-c1ccc(S(C)(=O)=O)cc1,0.184 µM (active),–
CCc1cc2c(cc1N1CCC(N3CCOCC3)CC1)C(C)(C)c1[nH]c3cc(C#N)ccc3c1C2=O,0.178 µM (active),–
NS(=O)(=O)c1cc2c(cc1Cl)NC(C1CC3C=CC1C3)NS2(=O)=O (stereo not given),–,65.2% (inactive)
CC(C)C[C@H](NC(=O)[C@H](Cc1ccccc1)NC(=O)OCc1ccccc1)C(=O)C=O,23.5 µM (active),–
CCC1NC(=O)c2cc(S(N)(=O)=O)c(Cl)cc2N1 (stereo not given),–,70.3% (inactive)
COc1cc2nccc(Oc3ccc(NC(=O)c4cn(C(C)C)c(=O)n(-c5ccc(F)cc5)c4=O)cc3F)c2cc1OC,0.186 µM (active),–
O=C1NC(=O)/C(=C/c2ccc3nccc(-c4ccncc4)c3c2)S1,461 nM (active) and 372 nM (active),–
O=C1Nc2nc(-c3c(O)cccc3OCC3CC3)cc([C@@H]3CCCNC3)c2CO1,2.91 µM (active),–

Structure (SMILES),Potency,viability (% of control)
CN[C@H]1CC[C@@H](c2ccc(Cl)c(Cl)c2)c2ccccc21,6.61 µM (active),–
CCC(=O)NC[C@H](Cc1ccc(OCCc2nc(-c3ccccc3)oc2C)cc1)N/C(C)=C\C(=O)c1ccc(C(F)(F)F)cc1,16.6 µM (active),–
O=C(c1ccc(F)c(F)c1Nc1ccc(I)cc1F)N1CC(O)([C@@H]2CCCCN2)C1,326 nM (active) and 235 nM (active),–
NC[C@@](O)(c1ccc(Cl)cc1)c1ccc(-c2cn[nH]c2)cc1,2.06 µM (active) and 3.32 µM (active),–
CC1=C2C[C@H]3[C@@H](CC[C@@H]4C[C@H](NS(C)(=O)=O)CC[C@@]43C)[C@@H]2CC[C@@]2(C1)O[C@@H]1C[C@H](C)CN[C@H]1[C@H]2C,9.34 µM (active),–
COc1ccc(-c2cc(=O)c3c(O)cc(O[C@@H]4O[C@H](CO[C@@H]5O[C@@H](C)[C@H](O)[C@@H](O)[C@H]5O)[C@@H](O)[C@H](O)[C@H]4O)cc3o2)cc1O,–,72.6% (inactive)
CCC[C@H](N[C@H]1CCc2cc(F)cc(F)c2C1)C(=O)Nc1cn(C(C)(C)CNCC(C)(C)C)cn1,8.33 µM (active),–
O=C(/C=C/c1ccc(Cl)cc1)N1CCC2(CC1)CN(Cc1ccc(Cl)c(Cl)c1)C(=O)O2,18.6 µM (active),–
NC(=O)c1nc(F)c[nH]c1=O,inactive,–
O=C(O)COC(=O)Cc1ccccc1Nc1c(Cl)cccc1Cl,–,78.2% (inactive)
COc1cc(N2CCC(N)CC2)ccc1Nc1ncc(Cl)c(-c2c[nH]c3ccccc23)n1,0.0166 µM (active),–
CC(COc1ccccc1)NC(C)C(O)c1ccc(O)cc1 (stereo not given),–,55.4% (inactive)
Cc1ccc2ccc(Cl)cc2n1,–,94.2% (inactive)
CCCCC1(COC(=O)CCC(=O)O)C(=O)N(c2ccccc2)N(c2ccccc2)C1=O,–,87.6% (inactive)
CN1CCC(c2c(O)cc(O)c3c(=O)cc(-c4ccccc4Cl)oc23)C1CO (stereo not given),0.742 µM (active),–
CN(C)CCCSc1ccccc1NC(=O)/C=C/c1ccccc1,–,55% (inactive)
C=CC(=O)Nc1cccc(Nc2nc(Nc3ccc(OCCOC)cc3)ncc2F)c1,0.468 µM (active),–
CCCCCCCCCCCCCCCCCC(=O)OCC(O)CO (stereo not given),–,76.1% (inactive)
COc1ccc(N2C(=O)N(c3c(C)cccc3Cl)Cc3cnc(Nc4ccc(C5CCN(C)CC5)cc4OC)nc32)nc1,0.934 µM (active),–
Cc1ccc(S(=O)(=O)Nc2cc(-c3ccc(C#N)s3)ccc2C)cc1,0.0295 µM (active),–
